# Results published in PubChem BioAssay (NCI).
# The panel holds about 83,000 compounds, 20% with a hit somewhere; the sample as a whole holds those more often.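 Results are percent growth after 48 hours of single-concentration exposure. 100 means growth as in untreated cells, lower positive values show inhibition; negative values down to -100 show cell death.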 Values without a mark were called inactive. Activity calls are given as the source filed them. How the source made its calls: active means growth percent below 10; inactive means the rest.
# Key:
# Assay in all cases: NCI-60 one-dose screen, 48 h (100 = growth as untreated, 0 = no growth, -100 = all killed)
# Conditions in all cases: 10 µM unless noted
# NCI-H23 lung = tested on: NCI-H23 lung
# NCI-H226 lung = tested on: NCI-H226 lung
# NCI-H322M lung = tested on: NCI-H322M lung
# HOP-62 NSCLC = tested on: HOP-62 NSCLC
# NCI-H460 lung = tested on: NCI-H460 lung
# HOP-92 NSCLC = tested on: HOP-92 NSCLC
# A549/ATCC NSCLC = tested on: A549/ATCC NSCLC
# 786-0 renal = tested on: 786-0 renal
# COLO 205 colon = tested on: COLO 205 colon
# DU-145 prostate = tested on: DU-145 prostate
# K-562 leukemia = tested on: K-562 leukemia
# MALME-3M melanoma = tested on: MALME-3M melanoma
# MDA-MB-231 breast = tested on: MDA-MB-231 breast
# SF-268 CNS = tested on: SF-268 CNS
# SF-295 CNS = tested on: SF-295 CNS
# SF-539 CNS = tested on: SF-539 CNS
# UACC-257 melanoma = tested on: UACC-257 melanoma
# M14 melanoma = tested on: M14 melanoma
# RXF 393 renal = tested on: RXF 393 renal
Compound,growth (NCI-H23 lung),growth (NCI-H226 lung),growth (NCI-H322M lung),growth (HOP-62 NSCLC),growth (NCI-H460 lung),growth (HOP-92 NSCLC),growth (A549/ATCC NSCLC),growth (786-0 renal),growth (COLO 205 colon),growth (DU-145 prostate),growth (K-562 leukemia),growth (MALME-3M melanoma),growth (MDA-MB-231 breast),growth (SF-268 CNS),growth (SF-295 CNS),growth (SF-539 CNS),growth (UACC-257 melanoma),growth (M14 melanoma),growth (RXF 393 renal)
Clc1ccc(COC(Cn2ccnc2)c2ccc(Cl)cc2Cl)cc1 (centres undefined),54.2%,70.2%,84.9%,75.1%,33.2%,26%,51.7%,68.5%,68.8%,71.6%,-4.49% (active),42.9%,57.6%,52.1%,17.9%,87.7%,61.9%,58.9%,
O=C(NCCN1CC1)C(=O)NCCN1CC1,90.5%,87.4%,102%,84.5%,58%,103%,75.3%,98.3%,88.7%,90.2%,87.9%,103%,99.3%,77.8%,51%,101%,85.1%,92.9%,
CNCc1cccnc1,104%,101%,113%,114%,114%,108%,97.6%,107%,122%,111%,,124%,126%,104%,95.5%,112%,105%,117%,121%
Cc1c(C)c([N+](=O)[O-])c(C)c(C)c1[N+](=O)[O-],112%,100%,121%,109%,113%,135%,91.5%,103%,119%,108%,102%,138%,108%,100%,101%,108%,99.5%,115%,112%
CS(=O)(=O)CCN1CC2CCCC(C2)C1,99.7%,121%,127%,103%,110%,109%,99.9%,95.6%,99%,102%,113%,111%,105%,102%,108%,100%,104%,98.6%,107%
Fc1ccc2c(c1)c(-c1nc(-c3c[nH]c4ncccc34)cs1)cn2CCCCN1CCCCC1,-75.9% (active),-7.3% (active),-47.9% (active),-89.5% (active),-80% (active),-52.8% (active),-87.7% (active),-93.7% (active),-89.6% (active),-93.1% (active),-74.1% (active),-73% (active),-88.4% (active),-77.5% (active),-60.7% (active),-82.4% (active),-87.2% (active),-88.5% (active),-73.1% (active)
CC1=C2[C@@H](CC1)[C@]1(C)O[C@@](C(C)C)(C[C@H]1O)[C@H]2OC(=O)C1CC1c1ccccc1 (some centres undefined),102%,75.6%,109%,81.7%,102%,73.3%,76.5%,97.9%,90.5%,106%,84.6%,92.2%,78.2%,86.1%,92.1%,94.6%,103%,90.9%,99.4%
CC1[C@H](C)OC(=O)CC(O)CC(O)CC(O)CCC(O)C(O)C[C@]2(O)CC(O)C(C(=O)O)C(CC(OC3O[C@H](C)[C@@H](O)[C@H](N)[C@@H]3O)/C=C/C=C/C=C/C=C/CC/C=C/C=C/[C@H](C)[C@H]1O)O2 (some centres undefined),90.8%,99.1%,105%,105%,103%,101%,97.8%,105%,93.7%,96.7%,111%,99.3%,92.9%,109%,102%,96.1%,101%,98.6%,107%
